Screening results deposited in PubChem BioAssay by several laboratories.
Mtb RmlCD inh = M. tuberculosis RmlC/RmlD inhibition; RmlC+RmlD coupled enzyme assay, percent inhibition; primary screen in compound mixtures; inhibition, % at 3.6 µM; hit rate 0.03% among 160,000; in the data active = inhibition mostly above about 34%, no sharp cut-off; inconclusive = no clear call, values can overlap the other calls; inactive = mostly below about 22%
Target sequence (P9WH09 whole entry, looked up): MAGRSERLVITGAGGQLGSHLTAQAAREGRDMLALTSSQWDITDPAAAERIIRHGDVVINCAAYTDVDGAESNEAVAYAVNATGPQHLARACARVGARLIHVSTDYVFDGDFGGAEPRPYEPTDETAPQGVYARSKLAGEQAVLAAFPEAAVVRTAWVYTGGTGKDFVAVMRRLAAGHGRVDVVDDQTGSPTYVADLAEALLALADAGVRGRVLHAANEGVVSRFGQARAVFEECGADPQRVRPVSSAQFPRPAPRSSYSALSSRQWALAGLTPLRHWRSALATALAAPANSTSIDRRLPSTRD
Target sequence (P9WH11 whole entry, looked up): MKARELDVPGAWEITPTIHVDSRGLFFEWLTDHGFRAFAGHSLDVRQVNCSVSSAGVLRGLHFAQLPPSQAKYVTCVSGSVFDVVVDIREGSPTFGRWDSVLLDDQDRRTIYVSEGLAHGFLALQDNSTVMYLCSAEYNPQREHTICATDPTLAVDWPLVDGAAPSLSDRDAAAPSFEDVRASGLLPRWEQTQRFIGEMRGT
YopH PTP inh = YopH (Yersinia) phosphatase inhibition | fluorescence Ex485/Em525 | inhibition, % (test concentration not listed) | hit rate 0.16% among 140,000; in the data active = inhibition above about 50%
An asterisk follows results filed as active. This excerpt belongs to a sample that is enriched for hits.

How did CCCC(=O)OCCNc1cc(SCc2ccco2)c2nonc2c1[N+](=O)[O-] do in these assays?
Mtb RmlCD inh: 2.1; YopH PTP inh: 36.9

How did CCn1nc(-c2ccccc2)nc2c(=O)n(C)c(=O)nc1-2 do in these assays?
YopH PTP inh: 101.5*

How did Cc1ccc2c(c1)c1ncnc(N3CCC4(CC3)OCCO4)c1n2C do in these assays?
Mtb RmlCD inh: 9.7; YopH PTP inh: -33.3

How did CN(C)S(=O)(=O)N1CCC(Oc2ccc(C(=O)NCC(C)(C)CO)cc2)CC1 do in these assays?
Mtb RmlCD inh: -1.2

How did Cn1c(SCC(=O)n2c3c(c4ccccc42)CCCC3)nnc1-c1ccccc1 do in these assays?
YopH PTP inh: 4.8

Results for COc1cc(CNc2ccc(N3CCCC3)cc2)cc(Cl)c1OC ?
Mtb RmlCD inh: 2.4

How did Cc1nc2ccccn2c1C(=O)OCC#N do in these assays?
Mtb RmlCD inh: 7.6

How did COCCCNC(=O)CCCC(=O)NCCCOC do in these assays?
Mtb RmlCD inh: -9.8; YopH PTP inh: 54.8*

How did O=C(c1cccs1)N1CCN=C1SCc1ccc(Cl)cc1 do in these assays?
Mtb RmlCD inh: -13.1

Results for CN1CCc2c(sc3c2C(=O)NC(c2ccco2)N3)C1 (stereo unspecified) ?
YopH PTP inh: -31.1

What do the screens show for `CN1CCc2cc3c(c4c2[C@H]1[C@H](O)c1ccccc1-4)OCO3`?
YopH PTP inh: 101.0*

What do the screens show for `CC(=O)Nc1sc(N/N=C/c2ccc(C)cc2)nc1-c1ccc(C)cc1`?
Mtb RmlCD inh: -5.8

What do the screens show for `Cc1ccc(N2C(=O)[C@@H]3[C@H](C2=O)C2c4ccccc4C=CN2[C@@H]3C(=O)c2ccco2)cc1` (stereo partly specified)?
Mtb RmlCD inh: 8.8; YopH PTP inh: 91.6*

How did CC(C)(C)c1ccc(NC(=O)COC(=O)c2ccc([N+](=O)[O-])s2)cc1 do in these assays?
Mtb RmlCD inh: 0.4; YopH PTP inh: -19.2

Results for O=C(CN1CCN(Cc2ccccc2)CC1)N1CCCc2c1c(=O)oc1ccc(O)cc21 ?
Mtb RmlCD inh: 9.6; YopH PTP inh: 18.0

What do the screens show for `O=C(Nc1nnc(C(F)(F)F)s1)c1ccc(N2C(=O)C3C4C=CC(C4)C3C2=O)cc1` (stereo unspecified)?
YopH PTP inh: 97.6*

How did Cc1cccn2c(=O)c(C=Nc3ccccc3)c(NCCO)nc12 do in these assays?
Mtb RmlCD inh: 54.5*; YopH PTP inh: -46.0

What do the screens show for `COc1ccc(N2C(=O)[C@H]3[C@@H](C2=O)C2c4ccccc4C=NN2[C@H]3C(=O)C(C)(C)C)cc1` (stereo partly specified)?
Mtb RmlCD inh: 11.3

How did C=CCOC(=O)C1=C(C)NC2(O)c3ccccc3C(=O)C12O (stereo unspecified) do in these assays?
Mtb RmlCD inh: 10.3; YopH PTP inh: 77.6*

Results for Cc1noc(NS(=O)(=O)c2ccc(NC(=O)CCCOc3ccc(Cl)cc3Cl)cc2)c1C ?
YopH PTP inh: 92.2*

Results for Cc1[nH]n(-c2ccccc2)c(=O)c1C(C[N+](=O)[O-])c1ccc(F)cc1 (stereo unspecified) ?
Mtb RmlCD inh: -9.4; YopH PTP inh: -3.5

Results for COC(=O)c1cc(=O)n2c(sc3ccccc32)c1C#N ?
Mtb RmlCD inh: 0.6

Results for Cc1nc(Nc2ccc3c(c2)OCCO3)c2c(C)c(C)sc2n1 ?
Mtb RmlCD inh: 6.7

What do the screens show for `Fc1ccc(-c2csc3[n+]2CCS3)cc1`?
YopH PTP inh: -9.3

What do the screens show for `O=C(CSc1nnc(-c2ccccc2)o1)n1c2c(c3ccccc31)CCCC2`?
Mtb RmlCD inh: -9.6; YopH PTP inh: 56.0*

How did CC(C)(C)NC(=O)CN(CCc1ccccc1)C(=O)c1csnn1 do in these assays?
Mtb RmlCD inh: 7.9

How did COc1ccc([N+](=O)[O-])cc1CSc1nnc(NC(C)=O)s1 do in these assays?
Mtb RmlCD inh: 5.0

What do the screens show for `CC1CC(OC(=O)CN2CCCCC2)CC(C)(C)C1` (stereo unspecified)?
Mtb RmlCD inh: -25.1

Results for COc1ccc(C(CC(=O)O)NC(=O)COc2cc(C)ccc2C)cc1OC (stereo unspecified) ?
Mtb RmlCD inh: 3.7

What do the screens show for `O=C(/C=C/c1ccccc1Cl)N(Cc1cccs1)C1CCS(=O)(=O)C1` (stereo unspecified)?
Mtb RmlCD inh: -4.4

What do the screens show for `Cc1c2ccccc2nc2c(F)c(N(C)C)c(F)c(F)c12`?
Mtb RmlCD inh: -18.6; YopH PTP inh: -5.8

What do the screens show for `Cc1cc(C)nc(SCC(=O)Oc2ccc3oc(=O)cc(C)c3c2)n1`?
Mtb RmlCD inh: -8.3; YopH PTP inh: 51.5*

What do the screens show for `O=c1[nH]c2ccccc2c(O)c1O`?
Mtb RmlCD inh: -9.3

What do the screens show for `CCOc1ccc(NC(=O)Nc2ccc3nsnc3c2)cc1`?
Mtb RmlCD inh: 4.5

Results for CCN1CCN(CCCNC(=O)c2cc3cc4ccc(OC)cc4nc3o2)CC1 ?
Mtb RmlCD inh: -2.5; YopH PTP inh: -8.0

How did Cc1nc(-c2ccc(S(=O)(=O)Oc3ccc(Cl)cc3Cl)s2)cs1 do in these assays?
Mtb RmlCD inh: 7.1

How did NC(=O)c1ccc[n+](CC(=O)c2ccc(F)cc2)c1 do in these assays?
Mtb RmlCD inh: 67.1

How did Cc1ccc2nc(NC(=O)c3cc(-c4ccco4)nc4ccccc34)sc2c1 do in these assays?
Mtb RmlCD inh: 5.2; YopH PTP inh: -5.3

How did [O-]/[N+](=C\c1ccncc1)c1ccccc1 do in these assays?
Mtb RmlCD inh: 3.5; YopH PTP inh: 58.6*

Results for O=C(/C=C/c1ccc([N+](=O)[O-])cc1)N1CCN(S(=O)(=O)c2cccs2)CC1 ?
Mtb RmlCD inh: 3.4

How did CN(C)c1c2ccccc2nc2c(F)c(F)c(F)c(F)c12 do in these assays?
Mtb RmlCD inh: 40.9*

How did CN(C(=O)Nc1ccccc1)C1CCS(=O)(=O)C1 (stereo unspecified) do in these assays?
YopH PTP inh: -8.8

How did O=C(NC(=S)N1CCN(C(c2ccccc2)c2ccccc2)CC1)c1ccc(S(=O)(=O)N2CCOCC2)cc1 do in these assays?
Mtb RmlCD inh: -7.0; YopH PTP inh: -21.1

What do the screens show for `CCN(CC)C(=O)Cn1c(=O)n(-c2ccccc2)c(=O)c2sccc21`?
Mtb RmlCD inh: -16.7

What do the screens show for `COc1cccc(/C=N/NC(=O)c2cc3c(OC)cccc3[nH]2)c1OC`?
Mtb RmlCD inh: -6.5; YopH PTP inh: -10.7

How did O=C1NCCCC2c3c(cc(Br)c(O)c3Br)OC12N1CCOCC1 (stereo unspecified) do in these assays?
Mtb RmlCD inh: 101.0; YopH PTP inh: -50.8

What do the screens show for `O=C1CC(N(O)c2ccccc2)C(=O)N1Cc1ccccc1` (stereo unspecified)?
Mtb RmlCD inh: -10.5; YopH PTP inh: 56.7*

What do the screens show for `Cc1cc(NC(=O)c2ccc(C#N)cc2)on1`?
Mtb RmlCD inh: -15.5

What do the screens show for `CNC1=C(N(C(C)=O)c2ccc(Br)cc2)C(=O)c2ccccc2C1=O`?
YopH PTP inh: 84.0*

How did CSc1nsc(/C=C/Nc2ccc(Cl)cc2)c1C#N do in these assays?
YopH PTP inh: 55.5*

Results for CCCCOCCCn1c(-c2ccco2)nc2nc3ccccc3nc21 ?
Mtb RmlCD inh: 56.6*; YopH PTP inh: -39.8

How did O=C1NCCCC2c3cc(O)c4ccccc4c3OC12N1CCCCC1 (stereo unspecified) do in these assays?
YopH PTP inh: 74.5*

How did COC(=O)c1cccc(NC(=O)CN2CCN(Cc3ccccc3)CC2)c1 do in these assays?
Mtb RmlCD inh: 6.2; YopH PTP inh: -13.5

Results for CCOC(=O)/C(=C\c1cn(C)c2ccccc12)[N+](=O)[O-] ?
YopH PTP inh: 1.1

Results for COc1ccccc1NC(=O)Cn1nc(Cc2cccnc2)c2ccccc2c1=O ?
Mtb RmlCD inh: -10.2
